A short description of experiment [1]: Confirmation and Secondary Assay for Modulators of Hemoglobin Beta Chain Splicing at IVS2 654 locus (AID 910).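 Also: HeLa cells stably carrying EGFP split by mutant beta-globin IVS2-654 intron; per-well total GFP intensity by laser scanning cytometry after 2-day treatment; % of control where 0% means no effect.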 In short, it runs like this:
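Readout: per-well total peak green fluorescence (488 nm ex, 500–520 nm em) from objects 5–250 µm, reflecting correct splicing of an EGFP-654 reporter. Compounds were applied for 2 days at 37 °C to overnight-plated HeLa EGFP-654 cells; controls were DMSO and 500 nM IVS2-654 PNA.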

Experiment [2] in a line: Confirmation and Secondary Assay for Modulators of Hemoglobin Beta Chain Splicing at IVS2 705 locus (AID 930).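 Also: HeLa cells stably expressing the EGFP-705 splicing reporter; % of control where 0% means no effect.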 Summed up: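 Assay measures total GFP intensity per well in HeLa EGFP-705 cells after 2 days with compound; mis-splicing normally truncates EGFP, so fluorescence indicates corrected splicing.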
Experiment [3] can be described thus: qHTS Assay for Lipid Storage Modulators (AID 1519; calls by dose curve; as to activity change, negative = inhibition: % is scaled to controls: 0 for no effect and ±100 for the full control effect). The note with it: Drosophila S3 cells, BODIPY lipid droplet/cell ratio, laser cytometry, cells loaded with oleic acid; for activity change, negative = inhibition: at 57.5 µM (top of the series). In short, it runs like this:
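Cells seeded at 5,000 per well were treated with compounds over a concentration series and loaded with oleic acid (400 uM, as added). Lipid droplet fluorescence (488 nm excitation, 500-530 nm channel) was read by laser-scanning cytometry and normalized to 20 uM Triacsin C.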
Background: In qHTS, concentration-response curves come from the screen itself.

For experiment [4], the target named is Ubiquitin carboxyl-terminal hydrolase 1 (Homo sapiens) (UniProt O94782). In words: Inhibitors of USP1/UAF1: Pilot qHTS (AID 504865).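 Also: rhodamine fluorescence freed from ubiquitin-rhodamine substrate followed over time; top concentration of the series differs between compounds; % is scaled to controls: 0 for no effect and ±100 for the full control effect; nearly all actives have a fitted effect of over 35% in size.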 In short, it runs like this: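 USP1/UAF1 complex at 1 nM preincubated 15 min at room temperature with compound, then Ub-Rho substrate added at 150 nM final. Fluorescence (480/540 nm) read kinetically in 50 mM HEPES pH 7.8, 0.5 mM EDTA, 1 mM TCEP, 0.1 mg/ml BSA, 0.01% Tween-20.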
Ubiquitin carboxyl-terminal hydrolase 1 (Homo sapiens), sequence (O94782 whole entry, looked up): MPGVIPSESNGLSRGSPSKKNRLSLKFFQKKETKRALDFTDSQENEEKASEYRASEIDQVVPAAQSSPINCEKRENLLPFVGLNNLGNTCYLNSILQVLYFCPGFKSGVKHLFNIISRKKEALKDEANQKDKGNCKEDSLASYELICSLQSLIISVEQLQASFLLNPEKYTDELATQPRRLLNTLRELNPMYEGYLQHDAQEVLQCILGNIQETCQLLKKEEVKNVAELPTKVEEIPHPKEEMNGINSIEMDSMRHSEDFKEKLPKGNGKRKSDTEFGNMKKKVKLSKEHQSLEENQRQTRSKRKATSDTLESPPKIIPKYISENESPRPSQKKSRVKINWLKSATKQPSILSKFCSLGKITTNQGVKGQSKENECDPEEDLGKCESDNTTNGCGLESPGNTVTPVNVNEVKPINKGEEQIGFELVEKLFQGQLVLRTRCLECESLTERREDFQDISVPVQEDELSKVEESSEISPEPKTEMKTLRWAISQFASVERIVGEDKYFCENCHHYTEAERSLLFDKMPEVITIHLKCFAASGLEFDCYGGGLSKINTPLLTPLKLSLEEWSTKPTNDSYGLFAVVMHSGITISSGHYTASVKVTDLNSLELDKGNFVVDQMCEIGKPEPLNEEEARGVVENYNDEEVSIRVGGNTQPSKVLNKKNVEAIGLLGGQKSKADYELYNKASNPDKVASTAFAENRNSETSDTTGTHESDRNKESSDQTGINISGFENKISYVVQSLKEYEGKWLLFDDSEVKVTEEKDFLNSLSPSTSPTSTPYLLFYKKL

Experiment [5] has as its target Cytochrome P450 3A4 (Homo sapiens) (UniProt P08684). In words: qHTS Assay for Inhibitors and Substrates of Cytochrome P450 3A4 (AID 884). Also: nearly all actives have a fitted effect of over 50% in size. Also: potency is read from the fitted curve at half-maximal effect. As to activity change, negative = inhibition: % is scaled to controls: 0 for no effect and ±100 for the full control effect. In short, it runs like this:
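Luminescent readout of luciferin produced by CYP3A4 (20 nM) dealkylation of Luciferin-PPXE, 25 uM (its KM). NADPH-driven reaction ran 60 min at RT after 10 min compound preincubation; data scaled to 57 uM ketoconazole as 100% inhibition.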

The target is the same in experiment [6]. Description: qHTS Assay for Activators of Cytochrome P450 3A4 (AID 885). Also: nearly all actives have a fitted effect of over 65% in size. Summed up: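 Luminescent readout of luciferin formed from 25 uM Luciferin-PPXE (KM level) by 20 nM CYP3A4 in 200 mM KPO4, with 60 min NADPH-driven reaction at room temperature after 10 min compound exposure. Ketoconazole (57 uM) defined 100% inhibition.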
The target in experiment [7] is DNA dC->dU-editing enzyme APOBEC-3G (Homo sapiens) (UniProt Q9HC16). In words: qHTS for inhibitors of Vif-A3G interactions: Validation (AID 588379). Also: 0% is about no effect. Summed up: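 Yellow fluorescence (Ex 488, Em 500-530) of Vif-coexpressing HeLa A3G-eYFP cells, scanned by Acumen cytometer, reports blocked A3G degradation. Cells plated at 700/well overnight at 37 deg C before compound addition, then a further overnight compound incubation at 37 deg C.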
DNA dC->dU-editing enzyme APOBEC-3G (Homo sapiens), sequence (Q9HC16 whole entry, looked up): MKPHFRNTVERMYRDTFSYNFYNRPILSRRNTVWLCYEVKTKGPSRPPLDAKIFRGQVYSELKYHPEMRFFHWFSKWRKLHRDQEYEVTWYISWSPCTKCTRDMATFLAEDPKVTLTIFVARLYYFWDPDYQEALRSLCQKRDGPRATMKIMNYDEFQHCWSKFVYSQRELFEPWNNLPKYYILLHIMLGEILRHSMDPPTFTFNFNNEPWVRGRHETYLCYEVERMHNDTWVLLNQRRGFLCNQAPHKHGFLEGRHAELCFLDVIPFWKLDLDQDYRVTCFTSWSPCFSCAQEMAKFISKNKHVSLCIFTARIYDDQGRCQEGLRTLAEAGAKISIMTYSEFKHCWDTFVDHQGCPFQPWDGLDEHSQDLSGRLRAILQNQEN

Where [8] appears, read: measured here: cell count channel max response.
Where [9] appears, read: measured here: lipid channel max response.

Structures are written as SMILES. Results filed as inconclusive are left out. Activity calls are given as the source filed them. Unless noted, calls follow the shape of the dose curve; as a rule, active = well fitted curve in the direction sought with a large enough effect; inconclusive = small, poorly fitted or top-dose-only effect, or another doubt; inactive = no such curve, though single readings can be large; an effect the other way counts as inactive or inconclusive.

The record followed here is PubChem BioAssay (NCATS).

Cytochrome P450 3A4 (Homo sapiens), sequence (P08684 whole entry, looked up): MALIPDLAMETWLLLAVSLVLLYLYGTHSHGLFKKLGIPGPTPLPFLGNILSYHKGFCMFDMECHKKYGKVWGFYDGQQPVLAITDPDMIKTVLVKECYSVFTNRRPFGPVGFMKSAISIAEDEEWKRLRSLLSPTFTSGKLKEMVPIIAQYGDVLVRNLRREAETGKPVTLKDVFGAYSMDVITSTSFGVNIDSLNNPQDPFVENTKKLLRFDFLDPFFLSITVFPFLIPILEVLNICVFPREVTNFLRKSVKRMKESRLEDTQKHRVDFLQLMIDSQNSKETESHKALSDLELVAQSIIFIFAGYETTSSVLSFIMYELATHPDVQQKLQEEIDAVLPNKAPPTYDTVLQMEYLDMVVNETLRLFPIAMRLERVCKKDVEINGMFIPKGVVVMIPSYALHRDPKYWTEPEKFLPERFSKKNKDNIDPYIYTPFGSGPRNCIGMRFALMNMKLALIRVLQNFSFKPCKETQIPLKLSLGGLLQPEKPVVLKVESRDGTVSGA

Regarding `NCC1O[C@@H](OC2C(N)CC(N)C(O)C2O[C@@H]2OC(CO)C(O)C2O)C(N)C(O)C1O` (stereo not given in full), the Potency result in experiment [1], in experiment [2] and in experiment [4] was “inactive” in each case. Besides, in experiment [3], the activity change, negative = inhibition was 6.74% (inactive). For the same compound, the max response in experiment [3] (setting [8]) is 5.17%; in experiment [3] (setting [9]), 12.7%.
In the case of `CCOC(=O)OC(C)OC(=O)C1N2C(=O)C(NC(=O)C(N)c3ccccc3)C2SC1(C)C` (stereo not given), the Potency result in experiment [1], in experiment [2] and in experiment [4] was “inactive” in each case. Moreover, the activity change, negative = inhibition in experiment [3] was 6.11% (inactive). The max response in experiment [3] (setting [8]) came to 21.6%; in experiment [3] (setting [9]), 29.1%.
In the case of `Fc1ccc([C@H]2CCNCC2COc2ccc3c(c2)OCO3)cc1` (stereo not given in full), the Potency result in experiment [1], in experiment [2] and in experiment [4] was “inactive” each time. The activity change, negative = inhibition in experiment [3] is 12.8% (inactive). Further, the max response in experiment [3] (setting [8]) is -0.955%; in experiment [3] (setting [9]), 14.7%.
Regarding `CC(=O)OC1C[C@]2(C)[C@@H](CC(O)C3[C@]4(C)CCC(O)C(C)[C@@H]4CC[C@]32C)/C1=C(/CCC=C(C)C)C(=O)O` (stereo not given in full), the Potency result in experiment [1], in experiment [2] and in experiment [4] was “inactive” in each case. Moreover, in experiment [3], the activity change, negative = inhibition is 5.26% (inactive). Further, the max response in experiment [3] (setting [8]) turned out to be 12.3%; in experiment [3] (setting [9]), 24.1%.
Consider `CCOC(=O)CCCCCCCCCCCCC1C=CCC1` (stereo not given), for which the Potency entry in experiment [1], in experiment [2] and in experiment [4] was “inactive” in each case. Also, the activity change, negative = inhibition in experiment [3] is 1.66% (inactive). Moreover, the figures for the max response in experiment [3] (setting [8]) and in experiment [3] (setting [9]) were 9.42% and 10.7%, respectively.
Take `COc1cc(C(=O)OC2CC[C@]3(C)C4CCC5[C@]6(O)CC(O)[C@]7(O)C(CN8CC(C)CCC8[C@]7(C)O)[C@]6(O)C[C@@]53O[C@]24O)cc(OC)c1OC` (stereo not given in full): the Potency result in experiment [1], in experiment [2] and in experiment [4] was “inactive” each time. Moreover, the activity change, negative = inhibition in experiment [3] was 4.04% (inactive). Besides, the max response was found to be 17.4% in experiment [3] (setting [8]) and 24.2% in experiment [3] (setting [9]).
In the case of `O=S(=O)(O)c1cc(N=C=S)ccc1/C=C/c1ccc(N=C=S)cc1S(=O)(=O)O`, the Potency entry in experiment [1], in experiment [2] and in experiment [4] was “inactive” throughout. In experiment [3], the activity change, negative = inhibition is 9.64% (inactive). Moreover, the max response is -3.47% in experiment [3] (setting [8]) and 10.3% in experiment [3] (setting [9]).
With `C[C@]12CCC(=O)C=C1CCC1C2C(O)C[C@]2(C)C1CC[C@]2(O)C(=O)CO` (stereo not given in full), the Potency entry in experiment [1], in experiment [2] and in experiment [4] was “inactive” in each case. Further, the activity change, negative = inhibition in experiment [3] was 12.8% (inactive). Moreover, the max response in experiment [3] (setting [8]) turned out to be 7.87%; in experiment [3] (setting [9]), 21.1%.
For the compound `C/C=C(\C)C(=O)OC1c2c(ccc3ccc(=O)oc23)OC(C)(C)C1OC(C)=O` (stereo not given), the Potency in experiment [5] was 25.1 µM (active). The Potency entry in experiment [6], in experiment [1] and in experiment [2] was “inactive” in each case. The activity change, negative = inhibition in experiment [3] is -20.9% (inactive). The results for the max response in experiment [3] (setting [8]) and in experiment [3] (setting [9]) were -0.795% and -21.2%, respectively.
`CCC(C)C(=O)O[C@H]1C[C@@H](C)C=C2C=C[C@H](C)[C@H](CC[C@@H]3C[C@@H](O)CC(=O)O3)C21` (stereo not given in full): the activity change, negative = inhibition in experiment [3] was -9.81% (inactive). Further, the max response was found to be 22% in experiment [3] (setting [8]) and 13.2% in experiment [3] (setting [9]). Besides, the compound was called inactive in experiment [7].
For the compound `COc1c2ccoc2nc2c(OC)c(OCC(O)C(C)(C)O)ccc12` (stereo not given), the Potency result in experiment [6] and in experiment [2] was “inactive” in each case. For the same compound, the activity change, negative = inhibition in experiment [3] was 9.6% (inactive). For the same compound, the figures for the max response in experiment [3] (setting [8]) and in experiment [3] (setting [9]) were 16.9% and 29.2%, respectively. Moreover, the result in experiment [7] was inactive.
On to `CC(C)C1=CC2=CC[C@@H]3[C@@](C)(C(=O)O)CCC[C@]3(C)C2CC1` (stereo not given in full), for which the Potency entry in experiment [5] was “inactive”. Further, the activity change, negative = inhibition in experiment [3] is 0.573% (inactive). Further, the max response is -0.0856% in experiment [3] (setting [8]) and -0.672% in experiment [3] (setting [9]). Further, in experiment [7], the outcome was inactive.
With `C[N+](C)(C)CCOP(=O)([O-])OP(=O)(O)OCC1OC(n2ccc(N)nc2=O)C(O)C1O` (stereo not given), the Potency result in experiment [2] and in experiment [4] was “inactive” throughout. Also, the activity change, negative = inhibition in experiment [3] was 5.88% (inactive). For the same compound, the max response in experiment [3] (setting [8]) was found to be 9.36%; in experiment [3] (setting [9]), 16.8%.
